Results on 17 compounds are retold here after ChEMBL document CHEMBL1961873, “Compounds: GSK PKIS; Assays: Nanosyn kinase panel” (2012).

In assay [1] the target is MAP/microtubule affinity-regulating kinase 3 (Homo sapiens) (UniProt P27448). The conditions noted are these: at 1 µM.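 Also: reported values are averaged percent inhibition of MARK3.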
Assay [2] has as its target T1, MAP/microtubule affinity-regulating kinase 4 (Homo sapiens) (UniProt Q96L34).
T1 sequence (whole entry): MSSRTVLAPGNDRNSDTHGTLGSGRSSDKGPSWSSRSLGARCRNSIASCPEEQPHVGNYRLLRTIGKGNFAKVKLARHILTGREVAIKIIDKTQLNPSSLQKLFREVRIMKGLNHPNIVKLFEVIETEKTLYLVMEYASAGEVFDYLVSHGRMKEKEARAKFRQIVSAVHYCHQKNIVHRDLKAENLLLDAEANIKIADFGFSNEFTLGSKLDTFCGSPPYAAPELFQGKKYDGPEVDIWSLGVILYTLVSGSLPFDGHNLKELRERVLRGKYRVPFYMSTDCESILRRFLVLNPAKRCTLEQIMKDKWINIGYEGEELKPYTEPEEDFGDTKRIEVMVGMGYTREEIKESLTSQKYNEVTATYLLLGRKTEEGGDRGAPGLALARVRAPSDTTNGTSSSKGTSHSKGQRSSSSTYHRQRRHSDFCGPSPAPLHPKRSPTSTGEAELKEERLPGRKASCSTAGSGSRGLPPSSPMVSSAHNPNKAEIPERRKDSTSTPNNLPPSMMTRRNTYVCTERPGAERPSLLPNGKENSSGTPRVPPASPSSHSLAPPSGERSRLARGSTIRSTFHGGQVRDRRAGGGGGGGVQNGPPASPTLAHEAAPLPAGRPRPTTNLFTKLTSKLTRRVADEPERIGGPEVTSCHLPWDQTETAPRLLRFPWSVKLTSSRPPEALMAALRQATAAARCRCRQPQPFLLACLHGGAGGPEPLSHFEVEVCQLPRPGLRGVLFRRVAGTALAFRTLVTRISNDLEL
The note with it: at 0.1 µM.

The target of assay [3] is T1, MAP/microtubule affinity-regulating kinase 4 (Homo sapiens). The conditions noted are these: at 1 µM.
Assay [4] addresses Maternal embryonic leucine zipper kinase (Homo sapiens) (UniProt Q14680). The note with it: at 0.1 µM.
Assay [5] has the same target. The note with it: at 1 µM.
The target of assay [6] is MAP kinase-interacting serine/threonine-protein kinase 1 (Homo sapiens) (UniProt Q9BUB5). The note with it: at 0.1 µM.
MAP kinase-interacting serine/threonine-protein kinase 1 (Homo sapiens), sequence (Q9BUB5 whole entry, looked up): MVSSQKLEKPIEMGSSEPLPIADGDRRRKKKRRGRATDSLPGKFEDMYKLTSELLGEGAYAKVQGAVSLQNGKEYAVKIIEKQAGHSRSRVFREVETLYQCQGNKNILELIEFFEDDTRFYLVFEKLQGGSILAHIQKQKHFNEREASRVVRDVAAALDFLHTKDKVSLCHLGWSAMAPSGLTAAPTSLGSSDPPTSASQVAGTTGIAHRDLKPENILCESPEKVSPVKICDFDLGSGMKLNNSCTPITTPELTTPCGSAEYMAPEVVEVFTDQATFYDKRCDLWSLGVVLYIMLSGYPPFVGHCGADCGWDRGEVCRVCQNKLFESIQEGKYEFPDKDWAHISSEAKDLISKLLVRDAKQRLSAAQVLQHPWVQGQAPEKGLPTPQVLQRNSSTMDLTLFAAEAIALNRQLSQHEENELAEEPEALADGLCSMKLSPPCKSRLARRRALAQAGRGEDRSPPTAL
The target is the same in assay [7]. The note with it: at 1 µM.
Assay [8] concerns the target MAP kinase-interacting serine/threonine-protein kinase 2 (Homo sapiens) (UniProt Q9HBH9). The conditions noted are these: at 0.1 µM.
For assay [9] the target is unchanged. The note with it: at 1 µM.
The target in assay [10] is Serine/threonine-protein kinase MARK2 (Homo sapiens) (UniProt Q7KZI7). The conditions noted are these: at 0.1 µM.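 Also: mean percent inhibition of PAR-1Balpha kinase activity, reported from the GSK PKIS screen.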
Serine/threonine-protein kinase MARK2 (Homo sapiens), sequence (Q7KZI7 whole entry): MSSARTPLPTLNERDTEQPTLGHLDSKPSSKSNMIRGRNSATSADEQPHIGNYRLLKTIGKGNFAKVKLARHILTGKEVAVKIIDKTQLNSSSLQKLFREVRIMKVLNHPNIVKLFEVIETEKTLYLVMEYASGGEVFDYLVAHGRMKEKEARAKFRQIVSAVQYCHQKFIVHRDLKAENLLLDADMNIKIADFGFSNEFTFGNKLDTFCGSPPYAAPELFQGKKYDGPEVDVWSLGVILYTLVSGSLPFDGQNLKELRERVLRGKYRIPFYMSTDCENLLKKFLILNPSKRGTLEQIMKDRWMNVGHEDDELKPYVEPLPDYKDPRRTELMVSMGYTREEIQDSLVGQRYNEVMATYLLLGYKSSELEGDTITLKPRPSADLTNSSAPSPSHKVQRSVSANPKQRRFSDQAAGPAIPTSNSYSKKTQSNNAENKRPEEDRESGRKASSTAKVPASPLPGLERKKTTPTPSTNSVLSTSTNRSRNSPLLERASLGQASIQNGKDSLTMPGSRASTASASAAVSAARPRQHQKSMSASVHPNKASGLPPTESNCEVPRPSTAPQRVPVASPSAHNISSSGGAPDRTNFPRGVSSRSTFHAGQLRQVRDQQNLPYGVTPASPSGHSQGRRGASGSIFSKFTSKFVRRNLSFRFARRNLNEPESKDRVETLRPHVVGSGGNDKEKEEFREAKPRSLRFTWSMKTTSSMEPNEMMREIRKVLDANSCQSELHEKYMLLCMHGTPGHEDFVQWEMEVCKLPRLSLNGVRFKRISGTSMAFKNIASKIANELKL

Maternal embryonic leucine zipper kinase (Homo sapiens), sequence (Q14680 whole entry, looked up): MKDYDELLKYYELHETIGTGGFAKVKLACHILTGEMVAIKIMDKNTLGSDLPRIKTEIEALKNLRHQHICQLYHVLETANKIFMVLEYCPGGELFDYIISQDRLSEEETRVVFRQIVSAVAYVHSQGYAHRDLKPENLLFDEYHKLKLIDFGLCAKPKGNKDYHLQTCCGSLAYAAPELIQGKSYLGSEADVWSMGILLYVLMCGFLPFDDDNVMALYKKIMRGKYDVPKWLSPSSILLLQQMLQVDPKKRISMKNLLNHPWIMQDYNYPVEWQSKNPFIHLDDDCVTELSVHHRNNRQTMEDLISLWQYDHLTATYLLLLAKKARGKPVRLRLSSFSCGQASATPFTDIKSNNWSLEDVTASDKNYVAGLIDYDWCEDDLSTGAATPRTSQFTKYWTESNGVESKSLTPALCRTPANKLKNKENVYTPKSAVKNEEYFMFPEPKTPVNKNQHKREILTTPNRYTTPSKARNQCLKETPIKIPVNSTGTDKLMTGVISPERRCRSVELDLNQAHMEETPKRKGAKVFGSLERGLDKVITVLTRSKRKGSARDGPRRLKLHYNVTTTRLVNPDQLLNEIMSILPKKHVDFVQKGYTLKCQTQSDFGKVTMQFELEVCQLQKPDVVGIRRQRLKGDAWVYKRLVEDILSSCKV
MAP kinase-interacting serine/threonine-protein kinase 2 (Homo sapiens), sequence (Q9HBH9 whole entry, looked up): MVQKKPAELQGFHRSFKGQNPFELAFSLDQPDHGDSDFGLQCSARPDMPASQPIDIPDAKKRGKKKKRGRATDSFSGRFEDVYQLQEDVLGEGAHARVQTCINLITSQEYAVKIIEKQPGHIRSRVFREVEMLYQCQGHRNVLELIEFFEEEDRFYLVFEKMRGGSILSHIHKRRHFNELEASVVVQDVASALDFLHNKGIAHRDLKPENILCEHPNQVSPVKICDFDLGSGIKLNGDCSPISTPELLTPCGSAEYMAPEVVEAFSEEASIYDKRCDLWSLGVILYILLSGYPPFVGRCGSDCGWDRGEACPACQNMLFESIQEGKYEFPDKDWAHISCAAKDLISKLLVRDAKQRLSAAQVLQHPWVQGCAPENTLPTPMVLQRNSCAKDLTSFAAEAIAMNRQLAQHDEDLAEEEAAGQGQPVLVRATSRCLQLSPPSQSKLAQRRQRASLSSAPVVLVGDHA
MAP/microtubule affinity-regulating kinase 3 (Homo sapiens), sequence (P27448 whole entry, looked up): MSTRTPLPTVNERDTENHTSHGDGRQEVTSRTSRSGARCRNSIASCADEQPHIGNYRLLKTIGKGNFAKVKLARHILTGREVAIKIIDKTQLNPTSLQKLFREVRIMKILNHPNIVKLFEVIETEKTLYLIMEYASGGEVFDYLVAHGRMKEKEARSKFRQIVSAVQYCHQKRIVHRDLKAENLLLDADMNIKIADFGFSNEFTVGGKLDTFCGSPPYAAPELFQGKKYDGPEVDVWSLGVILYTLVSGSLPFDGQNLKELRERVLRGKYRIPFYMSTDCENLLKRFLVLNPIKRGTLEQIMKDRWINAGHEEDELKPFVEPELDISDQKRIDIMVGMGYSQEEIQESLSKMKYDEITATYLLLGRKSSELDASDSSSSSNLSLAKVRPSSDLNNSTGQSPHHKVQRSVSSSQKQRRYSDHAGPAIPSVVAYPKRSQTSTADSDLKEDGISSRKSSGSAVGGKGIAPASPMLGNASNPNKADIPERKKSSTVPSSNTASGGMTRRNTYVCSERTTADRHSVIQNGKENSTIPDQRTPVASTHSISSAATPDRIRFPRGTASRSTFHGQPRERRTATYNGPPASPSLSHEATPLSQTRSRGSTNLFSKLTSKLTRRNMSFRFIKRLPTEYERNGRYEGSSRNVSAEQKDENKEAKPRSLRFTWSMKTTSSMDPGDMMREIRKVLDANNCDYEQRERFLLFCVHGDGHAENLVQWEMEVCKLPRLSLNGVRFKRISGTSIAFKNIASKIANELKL

In the case of `COc1ccc(-c2nn3ncccc3c2-c2ccnc(Nc3cccc(C(F)(F)F)c3)n2)cc1`, the inhibition in assay [1] was 3.49%; in [2], 1.29%; in assay [3], 1.74%; in assay [4], 2.53%; in assay [5], 1.64%; in assay [6], 1.88%. Besides, the inhibition is 3.34% in assay [7], 0.77% in assay [8], 1.76% in assay [9] and -0.74% in assay [10].
As for `CCOc1nccc2c1nc(-c1nonc1N)n2CC`, the inhibition is 9.66% in assay [1]; 1.03% in [2]; 5.45% in [3]; 3.16% in [4]; 5.63% in assay [5]; 3.48% in assay [6]. Besides, the inhibition was 9.35% in [7], 3.06% in assay [8], 6.16% in assay [9] and 1.34% in assay [10].
In the case of `COC(=O)c1cncc(/C=C/c2c(C)cc(O)cc2C)c1`, the inhibition in assay [1] amounted to 2.01%; in [2], 0.01%; in assay [3] it was 0.82%; in assay [4], 2.47%; in assay [5], 5.13%; in [6] it was 4.41%. The inhibition stood at 25.6% in [7], 3.34% in [8], 16.1% in assay [9] and 0.36% in assay [10].
With `Cc1cc(Cl)cc2c1NC(=O)C2=NNc1ccc(S(N)(=O)=O)cc1`, the inhibition in assay [1] was 1.21%; in [2], -0.63%; in assay [3], -0.34%; in assay [4], 0.8%; in assay [5], 0.86%; in assay [6], 1.47%. The inhibition turned out to be 6.58% in assay [7], 1.41% in assay [8], 4.45% in [9] and 0.48% in assay [10].
For `C[C@@H](Oc1cc(-n2cnc3ccc(OC[C@@H](O)CO)cc32)sc1C(N)=O)c1ccccc1Cl`, the inhibition is 5.81% in assay [1]; 1.02% in [2]; 5.24% in assay [3]; -2.58% in [4]; 3.21% in assay [5]; -0.74% in assay [6]. Besides, the inhibition in assay [7] is 2.69%; in assay [8], 0.15%; in assay [9], 2.94%; in assay [10] it was -0.27%.
On to `NS(=O)(=O)c1ccc(NC=C2C(=O)Nc3ccc4ncsc4c32)cc1`, for which the inhibition is 60.7% in [1]; 21% in [2]; 58.7% in [3]; 62.7% in assay [4]; 94.4% in assay [5]; 9.09% in assay [6]. Moreover, the inhibition was found to be 39.2% in assay [7], 3.84% in assay [8], 18.1% in assay [9] and 14% in assay [10].
In the case of `[O-][S+]1CCN(Cc2ccc(-c3ccc4ncnc(Nc5ccc(OCc6ccccc6)c(Cl)c5)c4c3)o2)CC1`, the inhibition in assay [1] was 2.17%; in [2], 1.29%; in assay [3], 2.1%; in assay [4] it was 2.37%; in assay [5], 5.78%; in assay [6], 1.69%. The inhibition in [7] amounted to 5.98%; in [8] it was 0.13%; in assay [9], 8.54%; in assay [10] it was 0.59%.
With `COc1cc2ncnc(Nc3ccc(C)c(O)c3)c2cc1OC`, the inhibition amounted to 6.46% in assay [1]; 1.47% in assay [2]; 4.13% in [3]; 5.67% in assay [4]; 8.15% in assay [5]; 6.8% in assay [6]. In addition, the inhibition was found to be 30.9% in assay [7], 3.13% in assay [8], 15.8% in assay [9] and 2.85% in [10].
On to `Nc1nccc(-c2c(-c3ccc(F)cc3)ncn2CCCN2CCOCC2)n1`, for which the inhibition is 8.72% in [1]; 1.4% in [2]; 1.82% in [3]; 9.7% in [4]; 2.83% in assay [5]; 2.6% in assay [6]. Besides, the inhibition came out at 7.69% in [7], 1.53% in assay [8], 0.94% in assay [9] and 3.08% in [10].
On to `COc1cc(/C=N/Nc2ncnc3c2cnn3C(C)C)ccc1O`, for which the inhibition was found to be 0.41% in assay [1]; 0.37% in assay [2]; 4.17% in assay [3]; 26.7% in [4]; 80.3% in [5]; 1.07% in [6]. Also, the inhibition in assay [7] was 5.78%; in [8] it was 1.33%; in assay [9] it was 2.77%; in assay [10] it was -0.89%.
Turning to `NS(=O)(=O)c1cccc(Nc2cc(-c3ccc(F)cc3)n[nH]2)c1`, the inhibition came to 19% in [1]; 3.62% in [2]; 20.2% in [3]; 0.82% in assay [4]; 4.1% in [5]; 2.78% in [6]. The inhibition in assay [7] was found to be 10.7%; in [8] it was 3.32%; in assay [9], 13%; in [10], 1.43%.
Consider `O=C1Nc2ccc(-c3cccnc3)cc2C1=Cc1cc(Br)c(O)c(Br)c1`, for which the inhibition in [1] stood at 6.43%; in assay [2], 1.85%; in assay [3], 3.53%; in assay [4], 3.77%; in assay [5] it was 10.4%; in [6], 2.71%. In addition, the inhibition is 12.7% in [7], 6.02% in assay [8], 36% in assay [9] and 1.17% in assay [10].
As to `Oc1cccc(-c2nc(-c3ccccc3)[nH]c2-c2ccncc2)c1`, the inhibition turned out to be 6.43% in assay [1]; 1.16% in assay [2]; 2.71% in assay [3]; 4.46% in assay [4]; 5.5% in assay [5]; 5.55% in assay [6]. The inhibition in assay [7] is 25.6%; in assay [8], 1.57%; in assay [9], 14.8%; in assay [10] it was -0.88%.
Turning to `CN(C)C(=O)O[C@@H]1CN[C@@H](C#Cc2cc3ncnc(Nc4ccc(OCc5cccc(F)c5)c(Cl)c4)c3s2)C1`, the inhibition was -0.12% in [1]; 0.74% in assay [2]; 1.37% in [3]; -0.39% in assay [4]; 3.35% in [5]; 0.76% in [6]. For the same compound, the inhibition was 3.62% in [7], 0.4% in assay [8], 5.87% in [9] and 0.66% in [10].
In the case of `c1ccc(Nc2ncc(-c3ccccc3)o2)cc1`, the inhibition in [1] was found to be 4.02%; in assay [2], 2.77%; in [3], 4.32%; in assay [4] it was 5.53%; in [5], 9.84%; in assay [6], 1.77%. In addition, the inhibition in assay [7] was 3.22%; in assay [8] it was 0.51%; in assay [9], 4.71%; in assay [10], 0.14%.
`Cc1cc(-c2ccccn2)cc(C)c1/C=C/c1cncc(-c2nn[nH]n2)c1`: the inhibition in [1] is 7.09%; in assay [2], 2.52%; in [3], 3.91%; in [4], 4.28%; in assay [5] it was 9.19%; in assay [6], 2.08%. Moreover, the inhibition stood at 3.07% in assay [7], 0.76% in assay [8], 2.73% in assay [9] and 1.02% in assay [10].
Take `NS(=O)(=O)c1ccc(-c2cc3ccncc3cc2OCc2ccccc2)cc1`: the inhibition is 0.1% in [1]; 0.25% in assay [2]; 1.99% in [3]; 1.24% in [4]; 3.87% in assay [5]; 4.45% in assay [6]. In addition, the inhibition was 17.7% in assay [7], 4.29% in assay [8], 26.4% in [9] and -2.14% in assay [10].
